# Measurements from the supplement of paper PMC4166925.
# ± gives the standard deviation of the averaged measurements. Over roughly 33,000 sequences, “E-score (dimensionless, -0.5 to 0.5)” has its median near -0.046; the highest 2% begin near 0.36. For the sample, the highest values were picked, then their nearest neighbours and some sequences at random.
# System: T1, SpTbr T-box DNA-binding domain (GST fusion)
# T1 sequence: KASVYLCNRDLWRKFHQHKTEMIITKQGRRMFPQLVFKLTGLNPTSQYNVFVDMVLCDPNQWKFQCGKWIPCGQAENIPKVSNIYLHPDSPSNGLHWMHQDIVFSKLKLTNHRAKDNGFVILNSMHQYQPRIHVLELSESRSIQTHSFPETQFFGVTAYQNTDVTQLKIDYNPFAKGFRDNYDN
# Assay: PBM E-score of 8-mer (E-score (dimensionless, -0.5 to 0.5)); Tbr is Tbrain of the sea star Patiria miniata (Pm) or the sea urchin Strongylocentrotus purpuratus (Sp); higher = stronger binding preference
# Details: the construct has about 5 more residues each side
# Procedure, shortened: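 Expression of GST-fused Tbr T-box DNA-binding domains, each holding the full T-box plus roughly five flanking residues, was carried out in BL21 E. coli at 20 °C, with purification by glutathione affinity chromatography. Universal Agilent arrays made double-stranded by primer extension were incubated with the protein at 200 nM in PBS (pH 7.5), then scanned and quantified. All ungapped 8-mers were scored from probe intensities, and each received an enrichment E-score from the Universal PBM Analysis Suite, averaged over duplicate arrays.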
row,Sequence,PBM E-score of 8-mer
1,AAGTGAGA,0.4 ± 0.018
2,CCACACCG,0.226 ± 0.071
3,CCTAACTC,-0.0227 ± 0.032
4,CTTGCCAA,0.153 ± 0.021
5,CTTGTCAA,0.355 ± 0.0065
6,CTTTCGCA,0.421 ± 0.015
7,GGTGTTTA,0.386 ± 0.015
8,CTGTCACC,0.396 ± 0.0078
9,AGGCGCAT,-0.182 ± 0.024
10,GCGTGCCA,0.128 ± 0.01
11,TGTGATAA,0.377 ± 0.017
12,AGCATAGC,-0.135 ± 0.061
13,AAGTGGGA,0.238 ± 0.037
14,AGATTTCA,-0.0179 ± 0.064
15,AATTCGCA,0.321 ± 0.023
16,GCTGTGGA,0.151 ± 0.058
17,GCCTGCAC,-0.0663 ± 0.051
18,AGCCTACC,-0.245 ± 0.012
19,AATAGATG,0.0328 ± 0.094
20,AACACCAC,0.344 ± 0.015
21,CGCAAGGA,-0.051 ± 0.018
22,GCATGCTA,0.00793 ± 0.094
23,ATCACTTG,0.169 ± 0.064
24,CATTCACC,-0.0478 ± 0.011
25,CAGTGCGG,0.107 ± 0.0036

row,Sequence,PBM E-score of 8-mer
1,ACGAGAAC,0.186 ± 0.0072
2,GGCGTGAA,0.473 ± 0.0057
3,AGTGTGTA,0.229 ± 0.018
4,CGTGTGAG,0.4011 ± 0.0033
5,GGTCGCGA,0.335 ± 0.017
6,ATGACAAA,-0.0554 ± 0.028
7,GGGCGCTA,0.314 ± 0.014
8,AAGTGCGT,0.203 ± 0.018
9,GAGACCTC,-0.305 ± 0.013
10,ATCGAGAC,0.0132 ± 0.042
11,GAATCGTA,-0.0254 ± 0.00061
12,ACTCACAG,0.313 ± 0.011
13,GATTCGCA,0.327 ± 0.014
14,CCATGGCG,-0.204 ± 0.015
15,GTAGGTTA,-0.184 ± 0.0098
16,ACTCGCAG,0.0332 ± 0.026
17,ATAAGAGC,-0.19 ± 0.022
18,ACGGTGAG,0.0305 ± 0.02
19,AGTGGCAG,0.171 ± 0.033
20,ACCTTAGC,0.211 ± 0.014
21,CAGCAACC,-0.109 ± 0.025
22,ACAACCCT,0.0805 ± 0.0049
23,CCTCAGAC,-0.204 ± 0.031
24,AGCGTTAA,0.36 ± 0.025
25,AATAGCAT,-0.0159 ± 0.004

row,Sequence,PBM E-score of 8-mer
1,AGTGTGTG,0.36 ± 0.023
2,ACAGCTTC,0.208 ± 0.017
3,CCTTTGAG,-0.17 ± 0.018
4,ACACTTGG,0.367 ± 0.022
5,CCGACACA,0.36 ± 0.022
6,AGGAGGTC,-0.269 ± 0.036
7,AATCTCAC,0.366 ± 0.016
8,GACACTTA,0.393 ± 0.0065
9,CGCTTTAA,-0.169 ± 0.035
10,AATGGACC,-0.2776 ± 0.0022
11,CAGGTCTA,-0.191 ± 0.055
12,ATAGCCAT,-0.118 ± 0.018
13,ATATCCAT,-0.037 ± 0.059
14,AGTTCTGA,-0.131 ± 0.043
15,GACTCACA,0.313 ± 0.038
16,AAGGGAGA,-0.13 ± 0.033
17,AAGTGGGG,0.177 ± 0.0055
18,ATTGTCAG,0.0298 ± 0.045
19,ATTTGTGA,0.181 ± 0.085
20,AGTGCGAT,0.4291 ± 0.0025
21,AGTCGCAC,0.387 ± 0.0041
22,GGTCTCGA,-0.115 ± 0.014
23,CACAAACC,-0.19 ± 0.028
24,GGTCACAA,0.2073 ± 0.00096
25,ATTCGCAC,0.4705 ± 0.0024

row,Sequence,PBM E-score of 8-mer
1,GCCACACC,0.421 ± 0.036
2,AAAGTGTG,0.441 ± 0.0064
3,ACTTCGAG,0.0665 ± 0.024
4,CGTGACGA,0.311 ± 0.029
5,CAGAAGCC,-0.308 ± 0.064
6,CAAGTGGG,0.265 ± 0.022
7,ACTGTTAA,0.261 ± 0.036
8,AACCTCAG,-0.244 ± 0.045
9,AGCTACAA,-0.161 ± 0.011
10,AACAACAT,0.187 ± 0.02
11,ACCGTTCC,-0.000825 ± 0.11
12,ATAACGCC,0.28 ± 0.032
13,ACGCATGG,-0.144 ± 0.018
14,CCTTTAAC,0.141 ± 0.02
15,AGGCGCTA,0.41 ± 0.023
16,CATGAATC,0.0324 ± 0.072
17,AACCTATA,-0.123 ± 0.024
18,AAAGTGTC,0.39331 ± 0.00039
19,ATGTGCTA,0.328 ± 0.024
20,ATTGAGGG,-0.243 ± 0.003
21,ATGCGACA,0.285 ± 0.0073
22,AGCGCGAT,0.276 ± 0.009
23,GGTTCAAA,-0.343 ± 0.0085
24,CGCGAGCA,0.275 ± 0.036
25,AAGTGTTC,0.226 ± 0.11

row,Sequence,PBM E-score of 8-mer
1,GTGCGTCA,0.187 ± 0.009
2,AATCGCGC,0.332 ± 0.01
3,AAAGCAAA,0.00628 ± 0.091
4,AGCACTGA,0.0628 ± 0.0091
5,AACCTCGG,-0.108 ± 0.049
6,CACACTTA,0.447 ± 0.0064
7,CACCCCCG,0.234 ± 0.018
8,ATCTGGCG,0.0377 ± 0.0091
9,AGTTAACG,0.127 ± 0.006
10,CTTAACAA,0.243 ± 0.0056
11,AGCTGTGC,0.214 ± 0.041
12,GATGACAA,0.278 ± 0.026
13,GCGCGTGA,0.344 ± 0.033
14,ACTGTGAT,0.242 ± 0.0029
15,ACGGTGTA,0.137 ± 0.026
16,ACCAGTAG,-0.2 ± 0.063
17,GACACGTC,0.333 ± 0.0087
18,CTGACACA,0.356 ± 0.022
19,CTCCACAG,-0.0194 ± 0.034
20,CGCACCGA,0.0672 ± 0.045
21,GTCTCACA,0.382 ± 0.0069
22,CGGTTATA,-0.00559 ± 0.033
23,AGTGTCAT,0.405 ± 0.017
24,GGTGTGGA,0.456 ± 0.014
25,CGCACGTC,0.331 ± 0.013

row,Sequence,PBM E-score of 8-mer
1,GACACCTC,0.479 ± 0.009
2,CCTCGCGA,0.306 ± 0.0057
3,CACAACAG,0.198 ± 0.0064
4,CTGGGGAA,0.00742 ± 0.052
5,ACGCCCAA,-0.049 ± 0.13
6,TATGCGAA,0.131 ± 0.068
7,CACACACC,0.454 ± 0.013
8,CGTGTCAG,0.25651 ± 0.00017
9,ACATATCC,-0.0962 ± 0.058
10,CGTATCTC,-0.174 ± 0.0059
11,GCGCCACA,0.223 ± 0.014
12,CTGTGAAA,0.396 ± 0.017
13,GCAGGTCA,0.036 ± 0.077
14,CTAATAGC,0.0334 ± 0.069
15,AAGGATTA,-0.152 ± 0.047
16,CGTAGTGC,-0.0779 ± 0.017
17,TCTATCAA,-0.141 ± 0.0063
18,CAGGTGCG,0.454 ± 0.01
19,AGAGGGAA,-0.179 ± 0.028
20,CGCGAAAA,0.347 ± 0.04
21,CTCGGGAC,-0.118 ± 0.062
22,CTTACTCC,-0.125 ± 0.049
23,AAGGGTAG,-0.0117 ± 0.11
24,GACACCCC,0.405 ± 0.026
25,TATGTTAA,0.0661 ± 0.067

row,Sequence,PBM E-score of 8-mer
1,CCCTAACC,-0.113 ± 0.029
2,ACACCTAT,0.4592 ± 0.0012
3,CAGCTAGG,0.101 ± 0.087
4,AGTCTCTC,-0.105 ± 0.029
5,GCGAGAAA,0.342 ± 0.0013
6,CCACGCGA,0.172 ± 0.028
7,ACGTGTAG,0.133 ± 0.068
8,ACAGCCAA,0.00932 ± 0.037
9,CTGCGATA,0.0968 ± 0.04
10,CACCTCCC,0.389 ± 0.017
11,ACCTGTGC,0.151 ± 0.018
12,ACTGTCAA,0.183 ± 0.035
13,TCACGCGA,0.3949 ± 0.0026
14,AAGGTGCG,0.4522 ± 0.0011
15,AAACTTGC,0.102 ± 0.0067
16,AGCTAGCT,0.0778 ± 0.066
17,GTCAAGGA,-0.0692 ± 0.085
18,TGCGAACA,0.419 ± 0.015
19,ACTCTTCT,-0.224 ± 0.0037
20,CCTGACCC,-0.133 ± 0.084
21,GCTGTCAA,0.318 ± 0.049
22,GATCACGC,0.359 ± 0.037
